{
  "source": "PubChem BioAssay (NCATS)",
  "note": "Inconclusive results are not listed. Values without a mark were called inactive. Active and inactive are the calls of the source. Calls follow the shape of the dose curve; as a rule, active = well fitted inhibition curve with a large enough effect; inconclusive = small, poorly fitted or top-dose-only effect; inactive = flat fitted curve, though single readings scatter. % is scaled to controls: 0 for no effect and ±100 for the full control effect.",
  "data": [
    {"biological_target": "Calcium and integrin-binding protein 1 (Homo sapiens) (UniProt Q99828)", "sequence (Q99828 whole entry, looked up)": "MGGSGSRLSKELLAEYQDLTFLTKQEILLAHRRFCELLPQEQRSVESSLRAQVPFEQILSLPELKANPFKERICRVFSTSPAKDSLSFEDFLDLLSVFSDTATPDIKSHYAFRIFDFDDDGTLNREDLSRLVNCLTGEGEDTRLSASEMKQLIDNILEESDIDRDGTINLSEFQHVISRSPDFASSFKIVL", "experiment": "Primary qHTS for Identification of Calcium Integrin Binding Protein 1 (CIB1) Competitor (AID 1508620);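 also: GST tagged CIB1 binding a fluorescein labelled alphaIIb integrin peptide tracer; top concentration of the series differs between compounds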", "settings": "CIB1-GST / FITC-alphaIIb peptide fluorescence polarization; series mostly up to 114 µM; activity change, negative = inhibition: at the top concentration", "outline": "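CIB1-GST (1 uM final) and compound incubated 15 min at room temperature before adding FITC-alphaIIb peptide tracer (100 nM final). Competition for binding read by fluorescence polarization (ex 480, em 540) after another 15 min at room temperature.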", "units": {"activity change, negative = inhibition": "%"}, "values": [
      {"smiles": "CC(=O)NCc1cc(Cl)c2cccnc2c1O", "activity change, negative = inhibition": -9.71},
      {"smiles": "Cc1ccc(NS(=O)(=O)c2cc3c(cc2N(C)CCN(C)C)NC(=O)CC3)cc1C", "activity change, negative = inhibition": 3.27},
      {"smiles": "O=C(OCC#CCSc1nnc(-c2cccc3ccccc23)o1)C1CCC1", "activity change, negative = inhibition": -3.57},
      {"smiles": "O=C(O)c1sc2c(c1-c1nc3ccccc3s1)CCNC2", "activity change, negative = inhibition": -0.636},
      {"smiles": "O=C1Nc2ccccc2/C1=C/c1cc(Cl)c(O)c(Cl)c1", "Potency": "inactive"},
      {"smiles": "COc1cccc(NCc2ccc(O)c3ncccc23)n1", "activity change, negative = inhibition": 11.3},
      {"smiles": "Cc1ccc(-c2nn3c(-c4ccccc4)nnc3s2)cc1NC(=O)c1ccc(-c2cccc(Cl)c2)o1", "activity change, negative = inhibition": 26.5},
      {"smiles": "COc1ccc(C2Nc3ccccc3C(=O)N2Cc2ccccc2)cc1COc1ccc(C(N)=O)cc1", "note": "(stereo not given)", "activity change, negative = inhibition": 3.92},
      {"smiles": "O=C1Nc2c(Cl)cccc2/C1=C\\c1cc(Cl)c(O)c(Cl)c1", "activity change, negative = inhibition": 14},
      {"smiles": "COc1cccc(-c2nnc3n2N=C(c2cc(OC)ccc2OC)CS3)c1", "activity change, negative = inhibition": 0.905},
      {"smiles": "CNc1sc(-c2cccc3ccccc23)nc1C(=O)OC", "activity change, negative = inhibition": -6.81},
      {"smiles": "O=C(CNC(=O)c1ccccc1)N[C@H](C(=O)Nc1cc(C(F)(F)F)ccc1Cl)c1ccccc1", "Potency": "inactive"},
      {"smiles": "Cc1ccc(N[S+](=O)([O-])c2cc3c(cc2NC2CC2)NC(=O)CC3)cc1C", "activity change, negative = inhibition": -7.22},
      {"smiles": "Cc1cc(C)nc(NC(=S)N2CCN(c3ccc(C(F)(F)F)cc3[N+](=O)[O-])CC2)c1", "activity change, negative = inhibition": -13},
      {"smiles": "CC1=C(C(=O)c2ccccc2)C(c2ccccc2Cl)N=C(Nc2nc3ccccc3o2)N1", "note": "(stereo not given)", "activity change, negative = inhibition": 12.8},
      {"smiles": "CN(C)c1cccc(-c2nccc(N3CCC(C(N)=O)CC3)n2)c1", "activity change, negative = inhibition": -4.34},
      {"smiles": "COc1cccc(NC(=S)N2CCN(c3cccc(C(F)(F)F)n3)CC2)n1", "activity change, negative = inhibition": 3.17},
      {"smiles": "CCOc1ccc(C(=O)Nc2ccc(-c3nc4ccccc4[nH]3)cc2)cc1", "activity change, negative = inhibition": 5.31},
      {"smiles": "Cc1ccnc(NC(=S)N[C@@H]2CCN(c3cccc(C(F)(F)F)c3)C2)c1", "activity change, negative = inhibition": -14.4},
      {"smiles": "Cc1cc(C)nc(NC(=S)N2CCN(c3ccc4cn(C)nc4c3)CC2)c1", "activity change, negative = inhibition": -2.21},
      {"smiles": "O=S(=O)(Nc1cccc2ccccc12)c1ccc(NCc2ccc(Br)cc2O)cc1", "activity change, negative = inhibition": 2.24},
      {"smiles": "Cc1cc2c(s1)c1cnn(Cc3c(F)cccc3F)c(=O)c1n2C", "activity change, negative = inhibition": 1.81},
      {"smiles": "NC(=O)C1CCN(c2ncc(-c3cccc(N4CCCC4)c3)s2)CC1", "activity change, negative = inhibition": -12.1},
      {"smiles": "O=[S+]([O-])(/C=C/c1nc(Nc2cc(F)cc(F)c2)c2ncn(CC(F)F)c2n1)c1ccccc1", "activity change, negative = inhibition": 3.18},
      {"smiles": "Cc1ccccc1-c1ccc(NC(=O)c2cccs2)cn1", "activity change, negative = inhibition": -1.11},
      {"smiles": "Cc1ccc(Cl)cc1NS(=O)(=O)c1cc2c(cc1F)NC(=O)CC2", "activity change, negative = inhibition": -1.29},
      {"smiles": "Cc1c(C(=O)N(C)CC2CCCO2)[nH]c2c1C(=O)CC(c1ccco1)C2", "note": "(stereo not given)", "activity change, negative = inhibition": -14},
      {"smiles": "FC(F)Oc1ccc(C2=Nn3c(nnc3-c3ccccc3C(F)(F)F)SC2)cc1OCC1CC1", "activity change, negative = inhibition": -4.75},
      {"smiles": "CCOC(=O)Nc1sc2c(c1C(N)=O)CCCC2", "activity change, negative = inhibition": -1.26},
      {"smiles": "O=S(=O)(Nc1nccs1)c1ccc(NCc2cccc(Cl)c2Cl)cc1", "activity change, negative = inhibition": 1.83},
      {"smiles": "COc1ccc(NS(=O)(=O)c2ccc3c(c2)CCC(=O)N3)cc1", "activity change, negative = inhibition": 7.41},
      {"smiles": "CCOC(=O)c1[nH]c2c(c1C)CCC(c1ccco1)C2", "note": "(stereo not given)", "activity change, negative = inhibition": -3.07},
      {"smiles": "CCCCN(C)C(=O)Cn1nc(-c2ccc(C(C)=O)cc2)ccc1=O", "activity change, negative = inhibition": -0.249},
      {"smiles": "CCOC(=O)c1ccc(-c2ccc3ncnc(N(C)Cc4sccc4C)c3c2)o1", "activity change, negative = inhibition": 4.01},
      {"smiles": "Cc1nc(SCC(=O)c2ccc(F)cc2)n[nH]1", "activity change, negative = inhibition": -0.986},
      {"smiles": "O=S1(=O)N=C(Oc2ccc(Br)cc2)c2ccccc21", "activity change, negative = inhibition": -2.85},
      {"smiles": "O=[S+]([O-])(Nc1ccc(N2CCNCC2)cc1)c1ccc(NCc2cccc(Cl)c2O)cc1", "activity change, negative = inhibition": -17.2},
      {"smiles": "CN(C)[S+](=O)([O-])c1ccc(-c2cncc(NC(=O)c3cccs3)c2)cc1", "activity change, negative = inhibition": -1.81},
      {"smiles": "COc1ccccc1C1=Nn2c(nnc2-c2ccccc2O)SC1", "activity change, negative = inhibition": -2.22},
      {"smiles": "Cc1nc(CN=C2NC3=C(C(=O)CCC3)C(c3[nH]ncc3Cl)N2)cs1", "note": "(stereo not given)", "activity change, negative = inhibition": -2.94}
    ]}
  ]
}
